According to PubChem BioAssay AID1851 (National Center for Advancing Translational Sciences (NCATS), 2009):
In all, about 16,000 compounds went through this assay and about 5,700 (36%) were called active. About 24% were inconclusive and are not listed. The list shows a part of the results. Values without a mark were called inactive. Calls come from the whole dose curve; as a rule, active = well fitted curve in the direction sought with a large enough effect; inconclusive = small, poorly fitted or top-dose-only effect, or effect the other way; inactive = no such curve, though single readings can be large or run the other way.

Biological target: Cytochrome P450 1A2 (Homo sapiens) (UniProt P05177)
Sequence (P05177 whole entry, looked up): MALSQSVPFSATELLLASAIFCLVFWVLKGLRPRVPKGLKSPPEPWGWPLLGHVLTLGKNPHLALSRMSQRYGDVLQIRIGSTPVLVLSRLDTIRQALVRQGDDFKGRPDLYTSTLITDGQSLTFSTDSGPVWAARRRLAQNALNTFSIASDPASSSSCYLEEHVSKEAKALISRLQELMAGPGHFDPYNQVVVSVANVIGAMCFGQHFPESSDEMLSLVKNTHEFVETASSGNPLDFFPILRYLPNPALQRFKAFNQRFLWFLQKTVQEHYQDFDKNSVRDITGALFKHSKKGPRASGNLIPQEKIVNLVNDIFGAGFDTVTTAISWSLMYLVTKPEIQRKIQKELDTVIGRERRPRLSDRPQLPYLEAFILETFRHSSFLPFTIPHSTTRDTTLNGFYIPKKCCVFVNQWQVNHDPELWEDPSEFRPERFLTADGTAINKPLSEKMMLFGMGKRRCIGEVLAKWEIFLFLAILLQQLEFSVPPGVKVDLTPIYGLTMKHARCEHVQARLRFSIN
Test: Cytochrome panel assay with activity outcomes
Conditions: recombinant CYP, pro-luciferin dealkylation, luminescence, p450-cyp1a2; series mostly up to 57.1 µM; activity, negative = inhibition: at the top concentration
% is set by controls: 0 for no effect and ±100 for the full control effect.

Compound	activity, negative = inhibition	AC50
Cc1cc(OC(=O)CCCNC(=O)OC(C)(C)C)c2c3c(c(=O)oc2c1)CCC3	–	2.24 µM (active)
CCCCn1c(O)c(C(CC)=NCc2ccc(F)cc2)c(=O)[nH]c1=O	–	8.91 µM (active)
CCN(CC)C(=O)N[C@H]1C[C@H]2c3cccc4[nH]cc(c34)C[C@@H]2N(C)C1	-12.5%	–
O=C(Cn1ncc2ccsc2c1=O)N1CCC2(CC1)OCCO2	-10%	–
O=C(Oc1ccccc1)N1CCC2(CC1)CN(C(c1ccccc1)c1ccccc1)C2	-14.2%	–
Cc1ccc(S(=O)(=O)NCC2CCC(C(=O)N3CCC4(CC3)OCCO4)CC2)cc1 (stereo not given)	-4.19%	–
CC1(C)N=C(N)N=C(N)N1c1cccc(C(=O)Nc2ccc(S(=O)(=O)F)cc2)c1	-15.8% [at 11.4 µM]	–
C[C@H](Br)C(=O)N[C@H](CO)C(=O)O	-13.1% [at 11.4 µM]	–
NC[C@@H](O)CSP(=O)(O)O	-2.54% [at 11.4 µM]	–
Cc1cc(=O)n(-c2ccccc2)n1C	-12.9% [at 25.6 µM]	–
O[C@H](CN1CC1)[C@@H](O)CN1CC1	1.6% [at 11.4 µM]	–
COc1ccn(C)c(=O)c1C#N	-9.26% [at 25.6 µM]	–
COC(=O)[C@H](N)CCCN=C(N)N[N+](=O)[O-]	-6.84%	–
CC(=O)O[C@H]1CC[C@@]2(C)C(=CC[C@@H]3[C@H]2CC[C@]2(C)C(=O)CC[C@H]32)C1	-16.8% [at 25.6 µM]	–
O=C1NC(=S)NC(=O)C1=Cc1cccc2cc3ccccc3cc12	–	0.398 µM (active)
O=C1NC(=O)N(CCNc2ncc(C(F)(F)F)cc2Cl)C(=O)C1/C=N/OCc1c(F)cccc1Cl (stereo not given)	-2.55%	–
c1ccc(C[N+]23CN4CN(CN(C4)C2)C3)cc1	-10.1% [at 2.29 µM]	–
N=C(N)c1ccc(-c2ccc(-c3ccc(C(=N)N)cc3)o2)cc1	-1.35% [at 11.4 µM]	–
COC1=CC(=O)O[C@@H](/C=C\c2ccccc2)C1	–	3.16 µM (active)
CC(=O)OCC1=C(C(=O)[O-])N2C(=O)[C@@H](NC(=O)CCC[C@@H](N)C(=O)[O-])[C@@H]2SC1.[Zn+2]	–	inactive
CN1CCc2cccc(Cl)c2CC1	-19.4%	–
CCN1CCN(Cc2cc(OC)c(OC)cc2[N+](=O)[O-])CC1	–	inactive
CC[n+]1c(/C=C/N(C)c2ccccc2)sc2ccc(Cl)cc21	–	4.47 µM (active)

Compound	activity, negative = inhibition	AC50
Cn1c(=O)c2[nH]cnc2n(C)c1=O.[CH2-][C@H](Cc1cccc2cc(C(=O)O)c(=O)oc12)OC.[Hg].[OH-]	-15.3% [at 11.4 µM]	–
Cc1ccc(NC(=[OH+])c2cc3ccccc3cc2O)c(C)c1.Cc1ccc(NC(=[OH+])c2cc3ccccc3cc2O)c(C)c1.[Ni]	–	0.251 µM (active)
CCCN(CCC)C1Cc2cc(OC)c(OC)cc2C1	–	inactive
c1ccc(CCCCN2CCC(c3ccccc3)CC2)cc1	–	15.8 µM (active)
CC(=O)N[C@@H]1CCSC1=O	-5.47% [at 25.6 µM]	–
Cc1noc(C)c1C(=O)N1CCC2(CCCN(CC(C)C)C2)CC1	–	inactive
ClCCNc1nc2ccc(Cl)cc2[nH]1	–	3.55 µM (active)
CN1CC[C@@]2(CCCN(C(=O)c3ccco3)C2)C1	7.97%	–
O=[As](O)(O)c1ccc(N=Nc2ccc(O)cc2)cc1	-14.5% [at 11.4 µM]	–
N[C@H](CCl)C(=O)O	-4.47%	–
COC(=O)[C@H]1[C@H](c2ccccc2)C(=O)[C@@]2(O)c3ccccc3O[C@@]12c1ccccc1	-5.65% [at 11.4 µM]	–
O=[N+]([O-])c1ccc2nc(N3CCNCC3)ccc2c1	–	2 µM (active)
CC1=C(O)C(=O)[C@H]2O[C@@H]2C1=O	–	inactive
CCOC(=O)Cn1cc(C(=O)c2ccccc2F)c2ccccc21	–	3.55 µM (active)
CC(C)CN1CCC2(CC1)CCN(S(C)(=O)=O)CC2	–	inactive
O=C(O)[C@H]1[O][Sb][O][C@@H](C(=O)O)C1O (stereo not given in full)	-15% [at 2.29 µM]	–
COc1cc2c(cc1O)C[C@H]1c3c(cc(O)c(OC)c3-2)CCN1C	–	2.51 µM (active)
CC1=C(CC[C@H](C)CO)O[C@@H]2C[C@@H]3[C@H]4CC[C@H]5C[C@@H](O)CC[C@]5(C)[C@@H]4CC(=O)[C@@]3(C)[C@@H]12	-21.1% [at 2.29 µM]	–
CC(=O)OC1=CC2=CC[C@H]3[C@H]4CCC(=O)[C@@]4(C)CC(=O)[C@]3(S)[C@]2(C)CC1	-9.43% [at 2.29 µM]	–
CCCC(=O)Nc1ccc(N2CCN(CC)CC2)c(Cl)c1	-11.9%	–
CC(C)C[C@H](NP(=O)(O)O[C@@H]1O[C@@H](C)[C@@H](O)[C@@H](O)[C@H]1O)C(=O)N[C@@H](Cc1c[nH]c2ccccc12)C(=O)O	-1.79%	–
C[C@@H]1Cc2cc3c(cc2C(c2ccc(N)cc2)=NN1)OCO3	–	5.01 µM (active)
CC(C)c1ccc2c(c1)c(SC(C)(C)C)c(CC(C)(C)C(=O)O)n2Cc1ccc(Cl)cc1	–	25.1 µM (active)

Compound	activity, negative = inhibition	AC50
O=C(O)[C@@H](Br)[C@H](Br)C(=O)O	5.86% [at 11.4 µM]	–
O=C(Nc1ccc(Cl)cc1C(=O)c1ccccc1)c1ccco1	–	2.51 µM (active)
O=C(O)CSCC(=O)O	-2.34% [at 11.4 µM]	–
COC(=O)NC/C=C\c1nc(CC/C=C\C(=O)O[C@H]2C[C@H]3CC(=O)O[C@@H](/C=C\CC(C)C)C[C@@H]4CC[C@H](C)[C@H](C[C@@H](OC)C[C@H](C2)O3)O4)co1	3.2% [at 11.4 µM]	–
CNC(=O)Oc1ccc2c(c1)[C@@]1(C)CCN(C)[C@@H]1N2C	-6.82% [at 25.6 µM]	–
CN(C)CS/C(N)=N/[C@H](O)C(Cl)(Cl)Cl	4.09% [at 2.29 µM]	–
C#CCN(C)[C@H](C)Cc1ccccc1	–	12.6 µM (active)
COc1ccc(NC(=O)N2CCCC3(CCN(C(=O)Oc4ccccc4)CC3)C2)cc1	–	12.6 µM (active)
COc1cc(OC)c(/C=C2/C(=O)Nc3ccccc32)c(OC)c1	–	0.501 µM (active)
CC[C@]1(OC(=O)CN)C(=O)OCc2c1cc1n(c2=O)Cc2cc3ccccc3nc2-1	-17.6% [at 2.29 µM]	–
NC(N)=Nc1ccc2[nH]c3c(c2c1)C[C@]1(O)[C@@H]2Cc4ccc(O)c5c4[C@]1(CCN2CC1CC1)[C@@H]3O5	4.44%	–
C[N+]1(C)C2CC[C@H]1CC(OC(=O)[C@@H](CO)c1ccccc1)C2 (stereo not given in full)	5.51% [at 11.4 µM]	–
O=C(c1cc(=O)[nH]c2ccc(Br)cc12)N1CCC2(CC1)OCCO2	7.44%	–
COc1cc(CN2CCN(C(=O)COc3ccccc3)CC2)cc(OC)c1OC	–	inactive
C[C@@H]1[C@@H]2Cc3ccc(O)cc3[C@@]1(C)CCN2CC1CC1	-14.6%	–
COc1ccc2c(c1)[C@]13CCCC[C@@H]1[C@H](C2)NCC3	–	inactive
CN1C(=O)CCS(=O)(=O)[C@@H]1c1ccc(Cl)cc1	–	inactive
COC(=O)C(O)(c1c(C)[nH]c2ccccc12)C(F)(F)F (stereo not given)	–	15.8 µM (active)
Cn1c[n+](C)cc1C(O)c1ccccc1 (stereo not given)	1.79%	–
O=C(C[n+]1ccc2ccccc2c1)c1ccc2ccc3ccccc3c2c1	–	2.51 µM (active)
Oc1cccc2cccnc12	-20% [at 11.4 µM]	–
C[N+]1([O-])[C@@H]2CC[C@H]1CC(OC(=O)[C@@H](CO)c1ccccc1)C2 (stereo not given in full)	0.733% [at 25.6 µM]	–
CC(O)(CS(=O)(=O)c1ccccc1)C(=O)Nc1cccc(C(F)(F)F)c1 (stereo not given)	–	inactive

Compound	activity, negative = inhibition	AC50
CCC[C@@](C)(COC(N)=O)COC(=O)NC(C)C	0.255% [at 25.6 µM]	–
Nc1ncnc2c1ncn2[C@@H]1O[C@@H](COP(=O)(O)CP(=O)(O)OP(=O)(O)O)[C@H](O)[C@@H]1O	2.41%	–
c1ccc2cc(CC3=NCCN3)ccc2c1	2.54%	–
C[C@@H]1O[C@H]1P(=O)(O)O	7.68%	–
CC(C)NC(=O)N1CCC2(CC1)CCN(C(=O)Oc1ccccc1)CC2	3.33%	–
CN1C(=O)CCS(=O)(=O)[C@H]1c1ccc(Cl)cc1	-10.6%	–
C=CCn1c(O)c(C(CC)=NC2CC2)c(=O)[nH]c1=O	–	0.708 µM (active)
CC(=O)Nc1ccccc1C(=O)OCC(=O)c1ccc2ccccc2c1	–	3.16 µM (active)
COC(=O)C[C@](O)(CCCC(C)(C)O)C(=O)O[C@@H]1C(OC)=C[C@]23CCCN2CCc2cc4c(cc2[C@H]13)OCO4	-9.9%	–
CNCCCc1ccccc1	-2.27%	–
C[C@]12CC[C@H](O)CC1=CC[C@@H]1[C@H]2CC[C@]2(C)C(=O)CC[C@H]12	-11.6%	–
N[C@@H](Cn1ccc(=O)n(Cc2ccc(C(=O)O)cc2)c1=O)C(=O)O	–	inactive
CN1C2CCC1CC(OC(=O)c1ccc(Cl)cc1)C2 (stereo not given)	3.37%	–
c1ccc2c(N3CCNCC3)cccc2c1	–	10 µM (active)
CCNC[C@H](O)c1cccc(O)c1	4.57% [at 25.6 µM]	–
CCCC[N+]1(C)[C@@H]2CC(OC(=O)[C@@H](CO)c3ccccc3)C[C@H]1[C@H]1O[C@H]12 (stereo not given in full)	1.42%	–
CC(=NCc1ccco1)c1c(O)n(-c2ccccc2)c(=O)[nH]c1=O	–	22.4 µM (active)
N[C@@H](Cc1ccccc1)P(=O)(O)O	-13.6% [at 11.4 µM]	–
CCN1C[C@]2(C)CC[C@H](OC)[C@@]34[C@@H]2[C@H](OC(C)=O)[C@]2(OCO[C@@]25C[C@@H](OC)[C@@H]2C[C@@]3(O)[C@H]5[C@@H]2OC)[C@H]14	-3.74% [at 25.6 µM]	–
CCN1CCC2(CC1)NC(CO)(CO)CO2	2.62%	–
COc1cccc2c1[C@H](CO)N1[C@H](C#N)[C@@H]3C[C@H](C(=O)O)[C@@H]([C@@H]1C2)N3C	-21% [at 2.29 µM]	–
